# Measurements reported in PubChem BioAssay AID686978 (National Center for Advancing Translational Sciences (NCATS), 2013).
# About 64,000 (15%) of roughly 420,000 compounds were called active. About 27% were inconclusive and are not listed. The call rests on the fitted dose curve; in most records, active means well fitted inhibition curve with a large enough effect; inconclusive means small, poorly fitted or top-dose-only effect; inactive means flat fitted curve, though single readings scatter. Only a sample is shown.
# Assay: qHTS for Inhibitors of human tyrosyl-DNA phosphodiesterase 1 (TDP1): qHTS in cells in absence of CPT; further: nearly all actives have a fitted effect of over 55% in size
# Details: DT40 Tdp1-/- hTDP1 cells, no CPT, ATP luminescence, 48 h; activity change, negative = growth inhibition: at 46.2 µM (top of the series)
# Procedure, shortened: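 No-CPT arm: Tdp1-/-;hTDP1 DT40 cells (400/well) plus compounds, incubated ≥48 hr at 37 °C. Readout CellTiter-Glo luminescence.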
# On the % scale 0 is the no-effect control and ±100 the full control effect; potency means the concentration at half of the fitted maximal effect.
Compound,"activity change, negative = growth inhibition",Potency
CS(=O)(=O)N1CCN(C(=O)Cc2ccccc2)CC1,-5.14% (inactive),–
COc1ccc(S(=O)(=O)N(CC(=O)N/N=C/c2ccc(C(=O)O)cc2)Cc2ccccc2)cc1OC,3% (inactive),–
N#Cc1nc(/C=C/c2ccc(F)cc2)oc1NC1CCCCC1,-30% (inactive),–
O=C(NNC(=O)c1csc(-c2cccnc2)n1)Nc1ccc(Cl)cc1,-26.1% (inactive),–
Cc1noc(C)c1CCC(=O)O,1.68% (inactive),–
COc1cc(C(=O)OCc2ccc([N+](=O)[O-])cc2)cc(OC)c1OC,-7.17% (inactive),–
Cc1ccnc(NC(=O)CNC(=O)c2ccccc2)c1,5.46% (inactive),–
CC1=Nc2cc(C(=O)NCc3ccc(C)cc3)ccc2Sc2ccc(Cl)cc21,–,20.6 µM (active)
C/C(=N/NC(=O)CN1CCN(S(=O)(=O)c2ccc(Br)cc2)CC1)c1ccncc1,-17.6% (inactive),–
O=S(=O)(c1cccc(-c2nnc3n2CCCCC3)c1)N1CCOCC1,-7.8% (inactive),–
Fc1cc(F)c2nc(N3CCOCC3)sc2c1,-0.301% (inactive),–
Cc1ccc(S(=O)(=O)/N=S(\C)C(C)C)cc1 (stereo unspecified),-14.2% (inactive),–
CNS(=O)(=O)c1ccc(NC(=O)C2CC(=O)N(c3ccc(Cl)cc3)C2)cc1 (stereo unspecified),-25.9% (inactive),–
N#CCc1ccc(NC(=O)c2ccccc2C(=O)Nc2ccc(CC#N)cc2)cc1,-5.04% (inactive),–
COc1ccc(CN2C[C@H]3CON(C)[C@H]3C[C@H]2c2ccc(-c3cccc(F)c3)cc2)cc1,–,16.4 µM (active)
COc1ccc(C)cc1-n1nnnc1SCc1nc2ccccc2c(=O)[nH]1,–,9.2 µM (active)
CCOC(=O)C1CCN(C(=O)COc2cc(C)c(Br)c(C)c2)CC1,-22.3% (inactive),–
CC(C)c1ccc(N2CC(C(=O)Nc3nccs3)CC2=O)cc1 (stereo unspecified),-19% (inactive),–
Cc1nc2nc(C)c(CCC(=O)N3CCN(c4ccccc4)CC3)c(C)n2n1,2.82% (inactive),–
CCCCn1c(N)c(N(CC)C(=O)c2ccccc2C(F)(F)F)c(=O)[nH]c1=O,3.68% (inactive),–
COc1ccc(-c2cc(C(F)(F)F)nc(S(C)(=O)=O)n2)cc1OC,–,5.17 µM (active)
CC(=O)NC1C(Oc2ccc(C)cc2)OC2COC(c3ccco3)OC2C1O (stereo unspecified),-25.2% (inactive),–
Cc1[nH]n(-c2ccc([N+](=O)[O-])cc2)c(=O)c1C=NCCN1CCN(C(=O)c2ccccc2F)CC1,–,14.6 µM (active)
Cc1ccc(S(=O)(=O)N(Cc2nc(-c3ccc(Cl)cc3)no2)C2CCCCC2)cc1,–,16.4 µM (active)
Cc1ccc(-c2ccc(CN3C(C(C)C)C(=O)N(Cc4cn(CCC5OCCCO5)nn4)CCS3(=O)=O)cc2)cc1 (stereo unspecified),–,11.6 µM (active)
CCOC(=O)c1cc2c(=O)n3ccccc3nc2n(CC2CCCO2)c1=NC(=O)c1ccc(C(C)(C)C)cc1 (stereo unspecified),-2.39% (inactive),–

Compound,"activity change, negative = growth inhibition",Potency
CCCCc1nn2c(=O)cc(COC(=O)c3ccc(NC(=O)c4ccccc4C)cc3)nc2s1,–,14.6 µM (active)
Cc1ccc(NC(=O)CN2CCc3ccccc3C2)cc1C,0.0925% (inactive),–
CCCCc1cc2c(s1)CCCC/C2=N/O,-9.17% (inactive),–
N#CCSc1nc2ccc(N3CCOCC3)cc2c(=O)n1CCc1ccccc1,–,20.6 µM (active)
CC(C)(C)n1nc2c(c1NC(=O)c1cc3ccccc3o1)CSC2,-14.3% (inactive),–
CC(=O)c1cccc(OCC(=O)OCC(=O)Nc2cc(S(=O)(=O)N3CCCCC3)ccc2C)c1,5.94% (inactive),–
Cc1cc(C)nc(NC(=O)c2cccc([N+](=O)[O-])c2)c1,-72.1% (inactive),–
COc1ccc(NC(=O)CSc2nc(NS(=O)(=O)c3ccc(C)cc3)cc(=O)[nH]2)cc1,-23.2% (inactive),–
CCOC(=O)C1(CCOc2ccccc2)CCN(Cc2ccc(C#CCCO)cc2)CC1,–,16.4 µM (active)
O=S(=O)(Nc1cc(Cl)ccc1N1CCOCC1)c1ccccc1Cl,-1.88% (inactive),–
CC(C)CCN(C(=O)Nc1ccc(Cl)c(Cl)c1)C(C)c1cccs1 (stereo unspecified),–,18.4 µM (active)
Cc1c(Cl)cnc(NC(=O)COC(=O)C2CCCC2)c1Cl,–,inactive
Cc1cc(C)cc(N)c1,-1.73% (inactive),–
O=C(c1ccco1)N1CCN(C(=O)C2c3ccccc3Oc3ccccc32)CC1,-13.9% (inactive),–
CC(OC(=O)CCC(=O)c1ccccc1)C(=O)Nc1ccc(F)cc1 (stereo unspecified),-20.1% (inactive),–
CC(=O)OCCN(CCCn1c(-c2ccncc2)nc2ccccc21)c1nc(-c2ccc(C)cc2)cs1,-19.6% (inactive),–
C#CCCCc1nc2ccccc2c(=O)n1N,-22.3% (inactive),–
COCOc1cc(O)c(C(=O)/C=C/c2ccc(OCOC)c(OCOC)c2)c(OCOC)c1,–,23.1 µM (active)
Cc1ccccc1-n1cc(CNC(=O)CC2C(=O)NCCN2C/C=C/c2ccccc2)cn1 (stereo unspecified),0.773% (inactive),–
CC(=O)c1cc(CN2CCC(n3nccc3NC(=O)c3ccccc3Cl)CC2)cs1,-16.4% (inactive),–
Brc1nc2ncnc(NCc3ccco3)c2[nH]1,-25.7% (inactive),–
COc1ccc(-c2nn3c(=O)cc(CN4CCN(C(=O)c5ccc(OC)c(OC)c5)CC4)nc3s2)cc1,-28.5% (inactive),–
O=C(NCCc1ccccc1)c1ccc(NC2=NC3CS(=O)(=O)CC3S2)cc1 (stereo unspecified),-3.78% (inactive),–
OCC[C@H]1C[C@@H](O)[C@H](O)[C@@]2(OCCc3ccccc32)O1,-12.8% (inactive),–
CCOc1ccc(CCNC(=O)c2csc3c2CCCCC3)cc1,-23.6% (inactive),–
